A selection: hits, their analogues and other compounds. The true share with any hit is near 9.2%.
NPC1 promoter act: activators of NPC1 promoter. Huh7 NPC1 promoter luciferase reporter, 24 h. 2.4% of 320,000 active. Potency, µM (highest dose often 9.22 µM), inactives show at the highest dose activation, hits mostly activators; note: % of control where 0% means no effect; nearly all actives have a fitted effect of over 60% in size
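Luciferase expression driven by the NPC1 promoter was measured in stably transfected Huh7 cells after a 24 h compound incubation, using a luciferase reagent and a luminescence read.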
SMN2 splice enh: SMN2 splice variant enhancement | Potency, µM (top dose mostly 46.1 µM), for the others: top-dose activity change, positive = activation, most hits filed as activators | HEK293 SMN2-luciferase splicing reporter, luminescence, 30-36 h | 2.8% of 210,000 active; note: % of control where 0% means no effect; nearly all actives have a fitted effect of over 55% in size
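HEK293 cells carry an SMN2 […]–luciferase reporter in which exon 7 inclusion puts luciferase in frame. Cells were plated 10-12 h before compound addition, then incubated 30-36 h at 37C. ONE-Glo luminescence was read; sodium butyrate at 4.5 mM final served as control.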
FLuc counter: firefly luciferase modulation, counter-screen for miR-21 project; P08659; purified FLuc, Km substrates, luminescence inhibition; Potency, µM (titrated, usually from 57.5 µM), for inactives: at the highest dose activity change, negative = inhibition, hits mostly inhibitors; 6.9% of 360,000 active; AID 588342;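 note: plate controls were vehicle for no effect and reference inhibitor for full effect; nearly all actives have a fitted effect of over 55% in size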
Target sequence (P08659 whole entry, looked up): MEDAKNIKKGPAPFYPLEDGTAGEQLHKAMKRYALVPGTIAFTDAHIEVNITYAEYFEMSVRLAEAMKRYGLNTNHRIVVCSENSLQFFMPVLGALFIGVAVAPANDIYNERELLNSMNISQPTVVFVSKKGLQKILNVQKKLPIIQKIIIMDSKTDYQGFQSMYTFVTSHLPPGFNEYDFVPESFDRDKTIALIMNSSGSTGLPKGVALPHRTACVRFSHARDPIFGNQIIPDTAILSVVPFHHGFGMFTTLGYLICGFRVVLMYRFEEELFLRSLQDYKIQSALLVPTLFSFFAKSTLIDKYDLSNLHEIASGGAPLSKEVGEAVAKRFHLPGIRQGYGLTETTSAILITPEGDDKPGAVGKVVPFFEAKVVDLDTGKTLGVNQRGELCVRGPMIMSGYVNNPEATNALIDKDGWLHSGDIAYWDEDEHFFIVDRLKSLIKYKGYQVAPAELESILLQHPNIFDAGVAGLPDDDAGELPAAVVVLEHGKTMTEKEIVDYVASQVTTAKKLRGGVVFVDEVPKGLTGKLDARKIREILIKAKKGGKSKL
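Purified P. pyralis luciferase (10nM final) with 10uM D-luciferin and 10uM ATP (Km levels) in 50mM Tris acetate pH 7.5, 10mM Mg acetate, 0.01% Tween-20, 0.05% BSA; qHTS 6-point titration, ~60 µM downward; luminescence read.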
Rab9 prom act: activators of Rab9 promoter; Huh7 Rab9 promoter-luciferase reporter, luminescence, 24 h; Potency, µM (series often up to 9.22 µM), for the others: at the top dose activation, negative = inhibition, most hits filed as activators; 2.8% of 320,000 active; note: % of control where 0% means no effect; nearly all actives have a fitted effect of over 60% in size
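Promoter activation is measured as luciferase luminescence in Huh7 cells stably transfected with a Rab9 promoter–luciferase construct, following 24 h compound exposure at 37 °C and 10 min reagent incubation at ambient temperature.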
ELG1 repair inh: ELG1-dependent DNA repair inhibition; HEK293T ELG1-luciferase reporter, luminescence, 16 h; DNA damage induced by 5-fluorouridine; Potency, µM (doses to about 46.1 µM), inactives show top-dose activity change, negative = inhibition, hits mostly inhibitors; 2.3% of 330,000 active; AID 504467; note: % is set by controls: 0 for no effect and ±100 for the full control effect; nearly all actives have a fitted effect of over 55% in size
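Step one: seed 2,000 cells per well. Step two: pin-transfer compound or DMSO alongside 5-fluorouridine. Step three: incubate 16 hr, 37 °C, 5% CO2. Step four: add ONE-Glo, wait 30 min, read luminescence.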
ELG1 genotoxic: induces genotoxicity in HEK293T cells with luciferase-tagged ELG1. 1.3% of 330,000 active. HEK293T ELG1-luciferase reporter, luminescence, 16 h. Potency, µM (series often up to 46 µM), without a hit: at the highest dose activity change, positive = activation, actives largely listed as activators; note: % of control where 0% means no effect; nearly all actives have a fitted effect of over 60% in size
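16 hr compound incubation (37 °C, 5% CO2) of HEK293T cells carrying luciferase-tagged ELG1; luciferase then measured by ONE-Glo luminescence after 30 min at RT.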
Numbers without * were called inactive; ? = inconclusive; / = no result given. Calls come from the whole dose curve; as a rule, active = well fitted curve in the direction sought with a large enough effect; inconclusive = small, poorly fitted or top-dose-only effect, or another doubt; inactive = no such curve, though single readings can be large; an effect the other way counts as inactive or inconclusive. Potency is the fitted concentration of half-maximal effect.

SMILES	NPC1 promoter act	SMN2 splice enh	FLuc counter	Rab9 prom act	ELG1 repair inh	ELG1 genotoxic
COC(=O)c1c(NC(=O)C2=COCCO2)sc(C)c1C	-3%	/	-17%	13%	-19%	25%
CCOC(=O)c1cnc2c(C)c(C)ccc2c1Nc1ccc(S(=O)(=O)Nc2ncccn2)cc1	2%	?	19µM*	9%	?	5%
CCOC(=O)c1cnn(-c2ccc(C(F)(F)F)cn2)c1N	?	?	11µM*	?	?	?
c1ccc(-c2nc(CSc3nnc(-c4cccs4)o3)cs2)cc1	5%	6%	-9%	-3%	10%	0%
Cc1cnc(C(=O)OC(C)C(=O)Nc2ccc3c(c2)OCCO3)cn1 (stereo unspecified)	-1%	/	0%	18%	14%	4%
CCOCCCN1C(=O)c2ccccc2CC1(C)C(=O)NC1CCCCC1 (stereo unspecified)	/	3%	3%	/	/	/
CCOc1ccc(Nc2c(S(=O)(=O)c3ccccc3)cnc3ccc(CC)cc23)cc1	/	-38%	13%	/	/	/
CCOc1ccc(OCC)c(NC(=O)c2nnn(CC(=O)Nc3cc(C)cc(C)c3)c2N)c1	-7%	/	1%	-15%	26%	4%
Cc1cccn2c(N)c(-c3ccccc3)nc12	?	27%	11µM*	3.5µM*	?	?
C/C=C/C(=O)OCC(=O)Nc1ccc(SC(F)F)cc1	-27%	5%	17µM*	1%	0%	2%
CCc1ccc(/C=C2\Oc3cc(OC(=O)N4CCOCC4)ccc3C2=O)cc1	-6%	-47%	7.6µM*	-10%	-10%	0%
CC(=O)c1cccc(NC(=O)COC(=O)C2=COCCO2)c1	-4%	0%	-4%	1%	6%	-1%
COc1cc(OC)cc(-c2nnc(SCc3ccc(C(=O)O)cc3)o2)c1	-3%	/	-3%	-1%	2%	0%
Oc1ccc(C2C[C@H]3CC[C@@H]2C3)cc1O (stereo partly specified)	-15%	/	12µM*	7%	3%	?
CC(C)(C)C(=O)Nc1ccc2c(c1)OCCOCCOc1cc(NC(=O)C(C)(C)C)ccc1OCCOCCO2	-3%	-12%	4%	-9%	7.3µM*	-1%
CCOC(=O)c1cnc2cc(-c3ccc(Cl)cc3)nn2c1-c1ccccc1	/	-14%	0%	/	/	/
COc1ccc(OC)c(C(=O)/C=C/c2cccnc2)c1	-7%	/	2%	-8%	?	0%
Cc1cccn2c(=O)c3cc(C#N)c(=NC(=O)c4ccncc4)n(CCCOC(C)C)c3nc12	0%	-8%	4%	-5%	12µM*	0%
Nc1nc(SCC(=O)NCCO)nc2sc3c(c12)CCCC3	6%	10%	17µM*	-2%	?	11%
COc1ccc2cc3cc(C(=O)NC(C)C)oc3nc2c1	?	/	17µM*	2µM*	?	?
O=C(c1cc2ccc3cccnc3c2[nH]1)N1CCCCC1	/	/	1.2µM*	/	/	/
CNC(=O)/C(C#N)=C/c1cccc(Oc2ccccc2)c1	-4%	/	8.5µM*	-3%	?	?
Fc1ccc(CN2CCN(c3ncnc4scc(-c5ccc(F)cc5)c34)CC2)cc1	-4%	/	0%	-3%	21µM*	0%
COC(=O)c1cc(C(=O)N2CCN(c3ccccc3OC)CC2)cc([N+](=O)[O-])c1	-5%	/	21µM*	-12%	3%	0%
COc1ccc(CC(=O)O/N=C(\N)c2ccc(C)cc2)cc1	?	/	17µM*	?	?	15%
SMILES	NPC1 promoter act	SMN2 splice enh	FLuc counter	Rab9 prom act	ELG1 repair inh	ELG1 genotoxic
Cc1ccc(C(=O)Nc2cccc(C(=O)N3CCOCC3)c2)cc1Cl	27%	/	9.5µM*	?	?	?
COc1ccc(-c2nc(N=Nc3ccc(O)cc3)n[nH]2)cc1	-6%	-9%	9.5µM*	4%	27%	6%
O=C(CCCc1ccccc1)Nc1ccccn1	13%	10%	?	28%	?	?
COc1ccc(C(=O)/C=C/N(C)C)cc1OC	-1%	4%	5%	-5%	0%	2%
CN(c1ccc(C(=O)NCCSC(C)(C)C)cc1)S(C)(=O)=O	?	11µM*	19µM*	?	?	10µM*
O=C(Nc1cccc(Cl)c1)c1nc[nH]c1C(=O)NCCCCNC(=O)c1[nH]cnc1C(=O)Nc1cccc(Cl)c1	/	/	/	/	8%	2%
CC(=O)Nc1ccc(NC(=S)Nc2ccc(F)cc2)cc1	-5%	12%	-1%	14%	0%	-4%
CCNC(=S)NNC(=O)c1cc(-c2ccc(OC)cc2)nc2ccccc12	?	7.9µM*	0.076µM*	?	?	?
Nc1[nH]n(-c2ccccc2)c(=O)c1N=Nc1ccccc1[N+](=O)[O-]	2µM*	?	?	0.56µM*	?	3.2µM*
COC(=O)c1c(C)[nH]c(C(=O)/C=C/c2ccc(C)cc2)c1C	1%	/	2.1µM*	0%	?	?
CN=c1scc(C)n1/N=C/c1cc(Br)c(O)c(Br)c1	-4%	-15%	11µM*	-2%	9%	0%
CCCCNC(=O)c1cc(-c2ccc(OC)cc2)nc2n[nH]c(-c3cccc([N+](=O)[O-])c3)c12	/	/	0%	/	/	/
O=C(Nc1nnc(-c2ccccc2)o1)c1cccc(N2C(=O)CCC2=O)c1	-1%	-4%	?	1%	16%	0%
CCn1cc(C(=O)NCCC(C)C)c(=O)c2cc(S(=O)(=O)N(C)C3CCCCC3)ccc21	/	16%	3%	/	/	/
CCn1nc(C)cc1C(=O)Sc1cccc(Br)c1	-1%	/	-3%	-2%	13%	-2%
Cc1cc(C(=O)CSc2cccc[n+]2[O-])c(C)n1-c1ccc(OC(F)F)cc1	?	/	15µM*	?	?	8%
Cc1ccc(CSc2nc3cccnc3n2Cc2ccc(C(=O)NCc3ccco3)cc2)cc1	/	/	0.6µM*	/	/	/
COc1ccc(/C(=N/Nc2ncnc3ccccc23)C(=O)O)cc1	2%	/	?	1%	?	?
